An excerpt weighted towards active compounds, which were near 1.1% of everything screened.
AmpC inh detg – blocks E. coli AmpC beta-lactamase in detergent assay; 370,000 compounds, 0.041% hits; Potency, µM (series often up to 114 µM), usual class: inhibitors; AID 485294; AmpC hydrolysis of nitrocefin, absorbance 480 nm, 0.01% Triton; further: nearly all actives have a fitted effect of over 25% in size
Target sequence (P00811 whole entry, looked up): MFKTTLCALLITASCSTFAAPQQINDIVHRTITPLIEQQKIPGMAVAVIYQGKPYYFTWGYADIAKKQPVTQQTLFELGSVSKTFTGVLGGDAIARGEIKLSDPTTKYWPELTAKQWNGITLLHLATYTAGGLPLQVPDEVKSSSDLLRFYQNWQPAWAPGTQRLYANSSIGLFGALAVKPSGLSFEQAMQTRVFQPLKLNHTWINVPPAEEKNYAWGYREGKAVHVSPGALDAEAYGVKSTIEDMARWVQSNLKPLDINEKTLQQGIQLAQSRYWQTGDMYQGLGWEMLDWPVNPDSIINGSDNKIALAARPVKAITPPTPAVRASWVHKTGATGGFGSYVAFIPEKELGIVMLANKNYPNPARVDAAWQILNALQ
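AmpC (5.3 nM in the dispensed reagent) in 20 mM phosphate pH 7.0 with 0.01% (detergent screen) or 0.0001% Triton X-100 was preincubated with compounds for 15 min at room temperature. Nitrocefin was then added from an 800 uM solution, and hydrolysis was followed at 480 nm.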
Vaccinia Venus – vaccinia inhibition (Venus reporter) | Potency, µM (doses to about 36.5 µM), actives largely listed as inhibitors | Vaccinia virus Venus reporter expression, fluorescence | AID 720580 | 330,000 compounds, 0.46% hits; calls by dose curve; tested in A549 cells; further: nearly all actives have a fitted effect of over 30% in size
VACV mCherry inh – inhibitors of vaccinia virus infection (mCherry reporter signal); Potency, µM (series often up to 36.5 µM), usual class: inhibitors; 310,000 compounds, 0.63% hits; AID 720579; Vaccinia virus mCherry reporter infection, fluorescence; calls by dose curve; tested in A549 cells; further: nearly all actives have a fitted effect of over 35% in size
AmpC inh no detg – inhibitors of E. coli AmpC beta-lactamase without detergent | P00811 | AmpC nitrocefin hydrolysis, absorbance 480 nm, 0.0001% Triton | Potency, µM (highest dose often 57.1 µM), actives largely listed as inhibitors | 330,000 compounds, 0.52% hits | AID 485341; further: nearly all actives have a fitted effect of over 20% in size
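AmpC (5.3 nM in the dispensed reagent) in 20 mM phosphate pH 7.0 with 0.01% (detergent screen) or 0.0001% Triton X-100 was preincubated with compounds for 15 min at room temperature. Nitrocefin was then added from an 800 uM solution, and hydrolysis was followed at 480 nm.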
A number is an active result. Unless noted, the call rests on the fitted dose curve; in most records, active means well fitted curve in the direction sought with a large enough effect; inconclusive means small, poorly fitted or top-dose-only effect, or another doubt; inactive means no such curve, though single readings can be large; an effect the other way counts as inactive or inconclusive.

How did Cc1cccc(Nc2nc(N)c([N+](=O)[O-])c(N3CC(C)CC(C)C3)n2)c1 (stereo unspecified) do in these assays?
AmpC inh detg: inactive; Vaccinia Venus: inconclusive; VACV mCherry inh: 20µM; AmpC inh no detg: inactive

Results for CN(C)CCCn1c2c3ccccc3ccc2c2oc(=O)c3ccccc3c21 ?
Vaccinia Venus: inconclusive; VACV mCherry inh: 22µM

How did COc1ccc(Cl)cc1NC(=O)C(C)OC(=O)c1ccc(NS(=O)(=O)c2ccc3[nH]c(=O)[nH]c3c2)cc1 (stereo unspecified) do in these assays?
AmpC inh detg: inactive; Vaccinia Venus: inactive; VACV mCherry inh: inactive; AmpC inh no detg: 3.5µM

How did CN(C)/C=C(\C#N)c1nc2ccccc2[nH]1 do in these assays?
AmpC inh detg: inconclusive; Vaccinia Venus: inactive; VACV mCherry inh: inactive; AmpC inh no detg: inactive

What do the screens show for `CN(Cc1ccco1)C(=O)c1cc(NC(=O)C2CCC2)c2c(c1)nc(-c1ccncc1)n2C`?
Vaccinia Venus: inactive; VACV mCherry inh: inactive

What do the screens show for `Cc1ccccc1-n1cc(CNC(=O)CN2Cc3ccccc3OC(C)C2)cn1` (stereo unspecified)?
Vaccinia Venus: inactive; VACV mCherry inh: inactive

How did CCOC(=O)/C(C#N)=C1/C=C(C)NC(c2ccccc2O)=N1 do in these assays?
AmpC inh detg: inconclusive; Vaccinia Venus: 10µM; VACV mCherry inh: inconclusive; AmpC inh no detg: inactive

What do the screens show for `COCCC1CCCCN1Cc1nc(N2CCCC2)c2cc(OC)c(OC)cc2n1` (stereo unspecified)?
Vaccinia Venus: inactive; VACV mCherry inh: inactive

What do the screens show for `COc1cc(=O)n2c(c1C(=O)NCc1ccco1)CCN(C(=O)c1ccc(C)c(C)c1)CC2`?
Vaccinia Venus: inactive; VACV mCherry inh: inactive

How did CCCC(=O)NC(c1ccc(OC)c(OC)c1)c1cc(Cl)c2cccnc2c1O (stereo unspecified) do in these assays?
AmpC inh detg: inactive; Vaccinia Venus: inconclusive; VACV mCherry inh: 13µM; AmpC inh no detg: inactive

Results for C[C@]12c3[nH]c4ccc(Cl)cc4c3CCN1C(=O)[C@@H](CC(=O)NCc1cccc(C(F)(F)F)c1)C[C@@H]2C(=O)N1CCOCC1 ?
Vaccinia Venus: inconclusive; VACV mCherry inh: inactive; AmpC inh no detg: inactive

How did CCCn1nnc(NC(=S)NC(=O)CC)n1 do in these assays?
AmpC inh detg: inactive; AmpC inh no detg: inactive

What do the screens show for `O=[N+]([O-])c1ccc(Cl)c(S(=O)(=O)/N=C(/Sc2ccc(Br)cc2)c2ccccc2)c1`?
Vaccinia Venus: inactive; VACV mCherry inh: inactive

What do the screens show for `Fc1cccc(NC(=S)NC2CCCCCCC2)c1`?
AmpC inh detg: inactive; AmpC inh no detg: 12.6µM

Results for O=C(Cn1cc2c(n1)CCCC2)NCc1ccccn1 ?
AmpC inh detg: inactive; AmpC inh no detg: 3.5µM

Results for COC1CC(OC2CCC3(C)C(CCC4C3CCC3(C)C(C5=CC(=O)OC5)C(OC(C)=O)CC43O)C2)OC(C)C1OC1OC(COC2OC(CO)C(O)C(O)C2O)C(O)C(O)C1O (stereo unspecified) ?
AmpC inh detg: inactive; AmpC inh no detg: inactive

How did O=C(NC(=S)Nc1ccccn1)c1ccc(-c2ccccc2)cc1 do in these assays?
AmpC inh detg: inactive; Vaccinia Venus: inactive; VACV mCherry inh: 11.2µM; AmpC inh no detg: inactive

What do the screens show for `CO[C@H]1[C@H](NC(=O)c2ccsc2)c2ccccc2C12CCN(Cc1c(O)ccc3ccccc13)CC2`?
Vaccinia Venus: inactive; VACV mCherry inh: inactive

How did CCC(CC)c1nn2c(N)c(/C=C3\C(C)=Nc4ccccc43)c(=O)nc2s1 do in these assays?
AmpC inh detg: inactive; Vaccinia Venus: inactive; VACV mCherry inh: inactive; AmpC inh no detg: 7.9µM

What do the screens show for `COCC(=O)Nc1cc(C(=O)N2CCCOc3c(cccc3OC)C2)c2c(c1)nc(C1CCC1)n2C`?
Vaccinia Venus: inactive; VACV mCherry inh: inactive

Results for O=C(c1cccc(Cn2cccn2)c1)N1CCC(n2c(C3CCCO3)nc3cc(C(F)(F)F)ccc32)CC1 (stereo unspecified) ?
Vaccinia Venus: inactive; VACV mCherry inh: inactive

How did Cc1cccc(CNC(=O)c2cnn(-c3nccc(-c4ccccc4C(F)(F)F)n3)c2C)n1 do in these assays?
Vaccinia Venus: inactive; VACV mCherry inh: inactive

How did Cc1ccc(OCCC(=O)OCC(=O)NC2CCCCC2)cc1 do in these assays?
Vaccinia Venus: inactive; VACV mCherry inh: inactive

How did NC(=S)N/N=C/c1ccc2ccccc2c1 do in these assays?
AmpC inh detg: inactive; Vaccinia Venus: 1µM; VACV mCherry inh: 0.35µM; AmpC inh no detg: inactive

What do the screens show for `O=C(/C=C/c1ccc(Cl)cc1Cl)c1ccc[nH]1`?
AmpC inh detg: inactive; AmpC inh no detg: inactive

Results for CS(=O)(=O)N1N=C(c2ccccc2)CC1c1ccc2c(c1)OCO2 (stereo unspecified) ?
AmpC inh detg: inconclusive; Vaccinia Venus: inactive; VACV mCherry inh: inactive; AmpC inh no detg: inactive
